This is a sample that favours compounds with a hit; in the whole collection about 2.7% have one here.
PfGluPho inh = PfG6PD (Plasmodium falciparum) enzyme inhibition | PfGluPho enzyme, NADPH resazurin-diaphorase fluorescence | inhibition, % at 20 µM | hit rate 0.78% among 350,000;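 active = inhibition reaching at least a set limit at 20 µM in the primary screen, cut at about 59% in these data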;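 also: 0% = DMSO wells with substrate and 100% = DMSO wells lacking glucose-6-phosphate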
proKLK7 act = activators of human kallikrein-7 zymogen | P49862 | purified proKLK7, EDANS-DABCYL substrate fluorescence; 100% is mature enzyme control, 0% vehicle | activation, % at 7 µM | hit rate 0.9% among 370,000 | AID 652039;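 active = activation above the mean of all tested compounds plus 3 SD, computed per campaign excluding outliers beyond control limits, cut at about 13% in these data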
FAS TE block = inhibitors of human fatty acid synthase thioesterase domain; inhibition, % at 15 µM; recombinant FAS-TE, OMFH fluorogenic substrate, fluorescence endpoint; hit rate 0.67% among 360,000; P49327;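 active = compounds whose normalised, plate-corrected inhibition of enzyme fluorescence in the single-dose primary screen is 50% or more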;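 also: 0% = DMSO with enzyme and 100% = substrate without enzyme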
Neddyl block = inhibitors of human cullin neddylation; P61081+Q13564; TR-FRET cullin neddylation, biochemical; calls only at 25 µM; hit rate 0.58% among 360,000; AID 651699; in the data active = inhibition above about 36%
Target sequence (P61081 whole entry, looked up): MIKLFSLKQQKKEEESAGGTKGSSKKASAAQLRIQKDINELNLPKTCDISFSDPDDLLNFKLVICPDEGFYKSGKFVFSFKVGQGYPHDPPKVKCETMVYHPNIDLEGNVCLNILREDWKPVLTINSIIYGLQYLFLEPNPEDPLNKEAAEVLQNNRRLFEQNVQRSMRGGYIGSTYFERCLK
Target sequence (Q13564 whole entry, looked up): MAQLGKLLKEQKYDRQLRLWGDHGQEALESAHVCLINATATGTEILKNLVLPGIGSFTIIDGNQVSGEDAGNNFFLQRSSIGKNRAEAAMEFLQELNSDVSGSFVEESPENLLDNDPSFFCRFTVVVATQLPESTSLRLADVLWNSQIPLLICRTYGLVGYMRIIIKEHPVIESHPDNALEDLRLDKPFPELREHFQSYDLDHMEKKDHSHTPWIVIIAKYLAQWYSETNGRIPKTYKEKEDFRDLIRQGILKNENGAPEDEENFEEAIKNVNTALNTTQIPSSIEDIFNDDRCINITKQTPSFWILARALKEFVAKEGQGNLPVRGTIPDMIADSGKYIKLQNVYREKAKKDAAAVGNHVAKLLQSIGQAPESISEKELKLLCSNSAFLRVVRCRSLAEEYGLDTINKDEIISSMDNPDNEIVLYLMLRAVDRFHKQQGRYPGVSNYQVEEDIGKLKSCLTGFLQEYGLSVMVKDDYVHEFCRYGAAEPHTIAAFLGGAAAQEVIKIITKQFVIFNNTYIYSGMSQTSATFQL
KLK7 act conf = proKLK7 activation, confirmation | shares compounds with proKLK7 act | purified proKLK7, EDANS-DABCYL substrate fluorescence; scaled: vehicle 0, mature enzyme 100 | activation, % at 7 µM | hit rate 68% among 3,200;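 active = activation, as change over the incubation, above the mean of all tested compounds plus 3 SD, cut at about 13% in these data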
EDANS-DABCYL int = counter-screen for kallikrein-7 activators: EDANS-DABCYL optical interference; shares compounds with proKLK7 act; EDANS-DABCYL substrate fluorescence interference, no enzyme, 4 h; solvent 0%, active enzyme control 100%; activation, % at 7 µM; hit rate 80% among 3,200;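 active = activation above the all-compound mean plus 3 SD, ignoring values outside control-based bounds, cut at about 4.8% in these data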;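 also: value is the 4 h activation minus the activation read at time zero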
EDANS interf = optically interferes with EDANS-DABCYL fluorescence, kallikrein-7 activator counter-screen. shares compounds with proKLK7 act. EDANS-DABCYL peptide fluorescence interference, no enzyme. hit rate 20% among 250. AID 720493. EC50, µM;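 active = compounds that raise the fluorescence signal in this interference counterscreen, with EC50 at or below 10 µM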;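 also: intact quenched peptide substrate alone read at 355 nm excitation and 520 nm emission; signal is fluorescence gain from T0 to T4 after four hours at room temperature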
An asterisk follows results filed as active; i = inactive; . = no result shown.

SMILES	PfGluPho inh	proKLK7 act	FAS TE block	Neddyl block	KLK7 act conf	EDANS-DABCYL int	others
CCC1(CC)Cc2ccccc2-c2nc(NCCCO)[nH]c(=O)c21	-8.0	-1.2	0.0	.	.	.
COc1c2ccoc2nc2c(OC)c(OC[C@@H](O)C(C)(C)O)ccc12	6.9	24.4*	-5.4	.	37.0*	40.4*
CCN(CC)Cc1c(O)ccc2c(=O)c(-c3ccc(Cl)cc3)coc12	-24.0	29.0*	-1.6	.	33.5*	30.9*
O=C(Nc1ccc(OC(F)(F)F)cc1)Nc1c(-c2ccccc2)nc2ncccn12	.	-4.1	.	.	.	.
Cc1sc(-c2ccccn2)nc1OC(=O)c1ccc(Cl)c(Cl)c1	19.9	0.0	7.8	i	.	.
COc1ccc(Cn2c(NC(=O)c3ccccc3)nc(Cc3ccccc3)c2-c2ccccc2)c(OC)c1	.	-12.0	.	.	.	.
Cc1ccc2c(c1)C(=O)N1[C@H]3c4cc(C)ccc4OC[C@@H]3[C@H](c3ccccc3)[C@]1(C)C(=O)N2	-11.9	-0.1	42.4	i	.	.
COc1ccc(-c2cc3ccc(OCC(=O)NCC4CCC(C(=O)O)CC4)cc3oc2=O)cc1 (stereo unspecified)	19.2	63.5*	-3.8	i	53.9*	73.7*
COc1cc(NC(=O)c2c(F)cccc2F)c(Cl)cc1Cl	-2.2	20.8*	3.5	i	28.2*	27.1*
N#CCn1cc(/C=N/NC(=O)c2cc3c(ccc4ccccc43)o2)c2ccccc21	2.2	35.5*	4.0	.	-35.7	-2.6
O=C(Nc1ccc(Cl)c([N+](=O)[O-])c1)C(Sc1ccccc1)c1ccccc1 (stereo unspecified)	12.2	-0.5	44.1	i	.	.
Cc1cc(=O)n2c3c(c4c(cc13)c(CN(C)C)cc(=O)n4C)OC2	47.1	29.9*	-4.5	.	14.9*	17.1*
CCN(CC)c1ccc2c(C)cc(=O)oc2c1	-4.3	26.8*	-1.7	i	16.7*	25.6*
O=C(NC1CCCCN(Cc2ccc(OC(F)(F)F)cc2)C1=O)c1ccc2ccccc2c1 (stereo unspecified)	.	-0.1	.	.	.	.
Cc1cccn2c(=O)c3cc(C(=O)NCC4CCCO4)c(=N)n(C4CCCCC4)c3nc12 (stereo unspecified)	-0.1	24.8*	-4.9	.	-52.5	-59.5
CC1(C)C2CCC1(C)C(OC(=O)C[n+]1ccccc1)C2 (stereo unspecified)	0.1	0.7	-2.6	i	.	.
O=c1cc(C(F)F)oc2c1ccc1ccccc12	-2.0	17.3*	-3.3	.	17.6*	19.5*
CCC1(C)Cc2ccccc2-c2nc(NCCCO)[nH]c(=O)c21 (stereo unspecified)	-6.9	33.3*	0.4	.	-56.2	-58.1
CCCCOC(=O)CSc1nc(N)c(C#N)c(-c2ccc(OCC)cc2)c1C#N	27.9	0.9	-2.3	i	.	.
O=C(O)c1ccccc1C(=O)Nc1cccc([N+](=O)[O-])c1	-11.7	-0.2	-2.6	i	.	.
O=C(Nc1ccc(F)cc1F)c1cc(-c2ccco2)nc2ccccc12	24.8	-88.5	5.9	i	.	.
CCOC(=O)N1CCN(C(=O)c2ccc3nc4ccsc4c(=O)n3c2)CC1	8.0	14.5*	-2.0	.	24.8*	20.4*	EDANS interf=>69.5
Nc1nc2c(C(=O)N3CCCC3)nnn2c2ccccc12	.	19.1*	.	.	21.9*	20.2*
CC(NC(=O)c1ccc(Cn2cc([N+](=O)[O-])cn2)cc1)c1ccccc1 (stereo unspecified)	-9.7	0.2	-1.8	i	.	.
O=C(ONC(=O)C1C2C=CC(C2)C1C(=O)NOC(=O)c1ccccc1)c1ccccc1 (stereo unspecified)	-10.7	45.0*	-6.6	i	0.5	-1.5
SMILES	PfGluPho inh	proKLK7 act	FAS TE block	Neddyl block	KLK7 act conf	EDANS-DABCYL int	others
CC(C)(C)c1ccc(-c2nnc3sc(COc4ccccc4)nn23)cc1	.	0.2	.	.	.	.
CCOC(=O)N1CCc2[nH]c3ccc(C)cc3c2C1	30.4	16.6*	5.0	i	22.8*	23.5*
CC(=O)Nc1ccc2nc(-c3ccncc3)[nH]c2c1	-4.3	21.7*	-7.4	.	17.0*	21.4*
COc1ccc2[nH]cc(C(C)c3c[nH]c4ccccc34)c2c1 (stereo unspecified)	.	-0.3	.	.	.	.
CN(C)S(=O)(=O)c1ccc(-c2cn3ccccc3n2)cc1	7.6	29.6*	-3.0	.	22.4*	30.6*
O=C1c2ccc(-c3ccc(F)cc3OCc3ccccc3)cc2S(=O)(=O)c2cccc(C(=O)N3CCN(c4ncc(Br)cn4)CC3)c21	-3.2	0.1	20.5	i	.	.
Cc1sc(-c2ccccn2)nc1OC(=O)c1ccc(F)cc1F	16.4	14.3*	6.4	i	23.1*	23.4*
COc1ccc2ccccc2c1C1NC(=O)c2ccccc2N1 (stereo unspecified)	-0.7	16.0*	0.9	.	12.6	6.6*
COc1ccc(/C=N/NC(=O)c2cc3c(ccc4ccccc43)o2)cc1OC	5.1	42.7*	2.8	.	58.2*	4.5*	EDANS interf=>69.5
COc1ccc(N2C3=C(C(=O)CC(C)(C)C3)C(c3cnn(C)c3)C3=C2CC(C)(C)CC3=O)cc1	-1.8	21.4*	-0.1	.	-14.5	-10.1
CCOC(=O)[C@]12CCCCC/C=C\1N(Cc1ccc(OC)cc1)C(=O)[C@H]2CC(=O)N1CCC(c2ccccc2)CC1	.	0.7	.	.	.	.
CC(=O)Oc1cc2oc(=O)cc(C)c2cc1OC(C)=O	-19.8	68.1*	-7.4	.	76.7*	89.9*
COc1ccc(-c2cc3ccccc3oc2=O)cc1	14.0	8.1	11.3	i	.	.
Cc1cc(N2CCC(N(C)C3CCCC3)CC2)nc2cc(O)ccc12	-7.5	15.9*	-11.2	.	24.8*	30.9*
COc1cccc(C(=O)Nc2cc(C(=O)NCc3ccc(C)cc3)ccc2N2CCC3(CC2)CC(c2ccccc2)=NO3)c1	7.4	1.4	42.7	i	.	.
CC1(c2ccccn2)Nc2ccccc2-c2nc3ccccc3n21 (stereo unspecified)	21.6	56.4*	0.2	.	9.9	3.0
CCOc1cc(CCNC(=O)c2cc3sccc3n2CC)ccc1OC	.	-0.1	.	.	.	.
CCC1CCCN1Cn1cnc2c([nH]c3ccc(OC)cc32)c1=O (stereo unspecified)	-2.0	27.1*	-4.9	.	12.1	10.7*
Cn1c(=O)ccc2ccccc21	.	0.2	0.9	i	.	.
O=C(COC(=O)c1c2c(nc3ccccc13)/C(=C/c1cccc([N+](=O)[O-])c1)CCC2)NC1CCS(=O)(=O)C1 (stereo unspecified)	10.8	-3.8	14.0	i	.	.
Cc1ccc(-c2nc3ncccn3c2NC(=O)C2CC2)cc1	-4.2	16.6*	-6.5	.	31.7*	45.2*
CC(=O)N1CCCN(C(=O)CCn2nnc3ccccc32)CC1	.	-0.7	.	.	.	.
COc1cccc(-c2nnc3n2N=C(c2ccc(Cl)cc2)CS3)c1	.	0.6	.	.	.	.
COc1ccc(C(=O)CC2OC(=O)c3c2ccc(OC)c3OC)cc1 (stereo unspecified)	-40.1	54.7*	-10.5	i	59.1*	78.9*
COc1ccc(CSc2nnc(SCC(=O)Nc3ccccc3-c3ccccc3)s2)cc1	.	0.3	.	.	.	.
c1ccc(CNc2nc(Oc3ccncc3)c3sccc3n2)cc1	.	15.2*	-5.9	.	10.3	4.9*
